Molecules are shown by their SMILES. Records with an inconclusive call do not appear. Entries that show only a call come without a potency. Calls of active or inactive are those of the source. Calls come from the whole dose curve.
Potency is the fitted concentration of half-maximal effect.

The experiment in a line: qHTS assay for small molecule disruptors of the mitochondrial membrane potential - cell viability (AID 720634). Note: nearly all actives have a fitted effect of over 20% in size. The conditions noted are these: HepG2 viability, ATP luminescence (CellTiter-Glo), 1 h; series mostly up to 83.2 µM. From the text:
U.S. Tox21 Program National Center for Advancing Translational Sciences [NCATS] NIH Chemical Genomics Center [NCGC] U.S. Environmental Protection Agency [EPA] National Institutes of Environmental Health Sciences [NIEHS] National Toxicology Program [NTP] U.S. Food and Drug Administration [FDA] Tox21 Assay Overview: Mitochondrial membrane potential (MMP), one of the parameters for mitochondrial function, is generated by mitochondrial electron transport chain that creates an electrochemical gradient by a series of redox reactions. This gradient drives the synthesis of ATP, a crucial molecule for various cellular processes. Measuring MMP in living cells is commonly used to assess the effect of chemicals on mitochondrial function; decreases in MMP can be detected using lipophilic cationic fluorescent dyes. […] The dye accumulates in the mitochondria of healthy cells as aggregates, with red fluorescence. The mitochondrial potential decreases and the dye could not accumulate in the mitochondria and remains in the cytoplasm in monomers, with green fluorescence. In addition to the mitochondrial potential assay, these cells were also used to test the cytotoxicity by determining the cell viability in the culture based on the quantitation of ATP present. The cytotoxicity was measured in the same assay well of MMP assay.
Tox21 Assay Protocol Summary: 2,000 HepG2 cells in 5 uL/well were dispensed into black, clear-bottom 1536-well plates using a Multidrop Combi (Thermo Scientific) dispenser. The assay plates were incubated for an overnight at 37 C to allow cells to attach to the wells, followed by the transfer of 23 nL compound or DMSO vehicle by a pin tool (Kalypsys). The plates were incubated for 1 hr at 37 C and 5% CO2, followed by the addition of 5 uL of 2X m-MPI dye into each well using Flying Reagent Dispenser (Aurora Discovery) and then CellTiter-Glo reagent was added at 4 uL/well and incubated 30 min at room temperature. Then luminescence intensity was quantified on a ViewLux CCD-based plate reader.
For the molecule `COC(=O)NCCC[Si](OC)(OC)OC`, the Potency result is “inactive”. For `O=C1OC(=O)c2cccc3cccc1c23`, the Potency entry was “inactive”.

Consider `COc1ccc2sc(C(=O)Nc3nnn[nH]3)c(OC(C)C)c2c1`, for which the Potency entry was “inactive”. Then `O=C(O)CC(=O)O`, with “inactive”; and `S=P(N1CC1)(N1CC1)N1CC1`, with “inactive”; and `COc1cc(C(C)C)c2c(c1)S(=O)(=O)N(COc1cc(=O)n3cccc(OCCN4CCCCC4)c3n1)C2=O`, with “inactive”.

For the molecule `CCCCCCCCCCCCCOP(=O)(O)O`, the Potency result is “inactive”. As for `COc1cc(C(=O)NS(=O)(=O)c2ccccc2C)ccc1Cc1cn(C)c2ccc(NC(=O)OC3CCCC3)cc12`, the Potency entry is “inactive”. `O=C(O)CCn1c2c(c3ccccc31)C[C@H](NS(=O)(=O)c1ccc(F)cc1)CC2`: the Potency entry was “inactive”.

Take `O=C1NC2CCCCN2C12CCN(CCCN1c3ccccc3CCc3ccc(Cl)cc31)CC2` (stereo not given): the Potency result was “inactive”. Consider `Cc1ccc(N)cc1O`, for which the Potency result was “inactive”.

As to `C/C=C/C(=O)Oc1c(CCCCCC(C)C)cc([N+](=O)[O-])cc1[N+](=O)[O-]`, the Potency is 3.06 µM (active). Take `O=C(O)c1cccc(Cl)n1`: the Potency entry is “inactive”. Then `O=C1c2c(O)ccc(O)c2C(=O)c2c(NCCNCCO)ccc(NCCNCCO)c21`, with “inactive”; and `CCc1ccc(O)c(C(C)(C)C)c1`, with “inactive”; and `CCCCCCCCCCCC(=O)N(CC)CC`, with “inactive”. In the case of `N[C@@H](CSSC[C@H](N)C(=O)O)C(=O)O` it was “inactive”; in that of `CN1[C@@H]2CC[C@@H]1CC(OC(=O)C(CO)c1ccccc1)C2` (stereo not given in full), “inactive”. In the case of `O=C(Nc1ccc(Cl)cc1)Nc1ccc(Cl)c(C(F)(F)F)c1`, the Potency was 1.5 µM (active). As to `CN(C)CCCN1c2ccccc2CCc2ccccc21`, the Potency entry was “inactive”.

In the case of `C=CC(C)(CCC=C(C)C)OC(=O)/C=C/c1ccccc1` (stereo not given), the Potency result is “inactive”. As to `CC(C(O)c1ccccc1)N(C)CCOC(c1ccccc1)c1ccccc1` (stereo not given), the Potency result was “inactive”.

Turning to `Oc1ccc(-c2ccc(O)cc2)cc1`, the Potency result is “inactive”. As to `Clc1ccc(C(Cn2ccnc2)OCc2ccsc2Cl)c(Cl)c1` (stereo not given), the Potency result is “inactive”. In the case of `CC(NCCC(c1ccccc1)c1ccccc1)c1ccccc1` (stereo not given) it was “inactive”; in that of `CC(C)(C)CC(C)(C)c1ccccc1O`, 27.4 µM (active).

As to `COC(=O)[C@]1(C)CCC[C@@]2(C)[C@H]1CC=C1C=C(C(C)C)CC[C@@H]12`, the Potency entry is “inactive”.

Consider `SCCCCCCCCS`, for which the Potency result was “inactive”.

`O=C1OC(OC(=O)c2cccnc2Nc2cccc(C(F)(F)F)c2)c2ccccc21` (stereo not given): the Potency result is “inactive”. Then `Cc1cccc(Br)c1`, with “inactive”; and `CNC(=S)NN`, with “inactive”; and `COCC(=O)O[C@]1(CCN(C)CCCc2nc3ccccc3[nH]2)CCc2cc(F)ccc2[C@@H]1C(C)C`, with 26.6 µM (active).

For the molecule `COC(=O)CC(C)CCC=C(C)C` (stereo not given), the Potency entry is “inactive”.

In the case of `Clc1ccc(C(Cn2ccnc2)OCc2c(Cl)cccc2Cl)c(Cl)c1` (stereo not given), the Potency entry is “inactive”. Then `c1ccc(Sc2ccccc2)cc1`, with “inactive”; and `CN(C)c1ccc(N=Nc2ccccc2C(=O)O)cc1`, with “inactive”. Then `O=C(O)Cc1ccc(OCCNC[C@H](O)c2ccccc2)cc1`, with “inactive”; and `O=Cc1ccc(F)cc1`, with “inactive”. Then `Cc1cccc(C)c1NC(=O)CN1CCN(CCCC(c2ccc(F)cc2)c2ccc(F)cc2)CC1`, with “inactive”. Take `Cc1occc1SSc1ccoc1C`: the Potency entry was “inactive”.

The record behind these values is PubChem BioAssay (Tox21).
